Source: PubChem BioAssay AID588382 (National Center for Advancing Translational Sciences (NCATS), 2011)
Screen size: about 1,300 compounds; about 150 (12%) were called active. About 30% were inconclusive and are not listed. The call rests on the fitted dose curve; in most records, active means well fitted cell-killing curve with a large enough effect; inconclusive means small, poorly fitted or top-dose-only effect, or effect the other way; inactive means flat fitted curve, though single readings scatter. What follows is part of a selection rich in actives, with near analogues and random picks from the rest. Entries that show only a call come without a potency.

assay: qHTS of small molecules that selectively kill Giardia lamblia: Hit Validation in HepG2 cytotox; details: cell viability; Potency: HepG2 cytotoxicity; series mostly up to 38.3 µM;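 further: compound exposure lasted overnight at 37 deg C; nearly all actives have a fitted effect of over 55% in size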
Method in brief: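 Counterscreen cytotoxicity: ATPLite luminescence (15 min, room temperature) measured in HepG2 cells exposed overnight at 37 deg C to pin-transferred compound (23 nL) after overnight pre-incubation.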
Potency means the concentration at half of the fitted maximal effect.

Q: With `CC1CCN(c2ccc(-c3ccc(NC(=O)C(F)(F)F)cc3)nn2)CC1` as the molecule, how does the Potency read?
A: 4140 nM (active)

Q: Which Potency does the source give for `COCCCn1[nH]c2c3c(ccc2c1=O)C(=O)c1ccccc1C3=O` here?
A: inactive

Q: Which Potency does the source give for `COc1ccc(C(CNC(=O)c2oc3cc(Br)ccc3c2C)N2CCCCC2)cc1` (stereo not drawn) here?
A: inactive

Q: For `O=C(O)c1cc2ccccc2c(N=Nc2cccnc2)c1O`, which Potency is on record?
A: inactive

Q: Which Potency does the source give for `COc1cc(/C=C2\COC/C(=C\c3cc(OC)c(OC)c(OC)c3)C2=O)cc(OC)c1OC` here?
A: 2330 nM (active)

Q: Which Potency does the source give for `Cc1ccccc1N1CCN(Cc2ccc([N+](=O)[O-])o2)CC1` here?
A: inactive

Q: Which Potency does the source give for `CCOC(=O)C1=C(C)N=c2s/c(=C/c3cccc([N+](=O)[O-])c3O)c(=O)n2C1c1ccc(OC)cc1OC` (stereo not drawn) here?
A: inactive

Q: For `C=CCNC(=O)c1ccccc1NC(=O)COc1ccccc1`, which Potency is on record?
A: inactive

Q: Which Potency does the source give for `CCOC(=O)CN1C(=O)S/C(=C/c2cccc([N+](=O)[O-])c2O)C1=O` here?
A: inactive

Q: For `C(=C\c1nc2ccccc2s1)/c1ccc2c(c1)OCO2`, which Potency is on record?
A: 2070 nM (active)

Q: For `O=C(N/N=C\c1ccc([N+](=O)[O-])o1)C1COc2ccccc2O1` (stereo not drawn), which Potency is on record?
A: inactive

Q: With `Cc1ccc([C@@H]2CC=C(C(=O)O)[C@H](c3ccc(Cl)cc3)N2S(=O)(=O)c2ccc(C)cc2)cc1` as the molecule, how does the Potency read?
A: inactive

Q: Which Potency does the source give for `COc1ccccc1C1C([N+](=O)[O-])=CC([N+](=O)[O-])=CN1C` (stereo not drawn) here?
A: inactive

Q: With `Cc1nc2c(ccc3nc(NC(=O)c4ccc5c(c4)OCCO5)sc32)s1` as the molecule, how does the Potency read?
A: 1850 nM (active)

Q: Which Potency does the source give for `CC(Oc1cccnc1[N+](=O)[O-])C(=O)Nc1ccc(F)cc1` (stereo not drawn) here?
A: inactive

Q: For `COc1ccc(CC(NC(C)=O)C(=O)NC2CCN(c3ncccc3[N+](=O)[O-])CC2)cc1` (stereo not drawn), which Potency is on record?
A: inactive

Q: For `C[C@@H]1CN([C@@H](C)CO)C(=O)c2cccc(NS(=O)(=O)c3cccs3)c2O[C@H]1CN(C)Cc1ccc(C(F)(F)F)cc1`, which Potency is on record?
A: inactive

Q: With `COc1ccc2c(c1)C1OCCC1C(c1ccco1)N2` (stereo not drawn) as the molecule, how does the Potency read?
A: 10400 nM (active)

Q: Which Potency does the source give for `O=C(c1ccco1)N1CCN(c2c([N+](=O)[O-])nn(-c3ccc(Cl)cc3)[n+]2[O-])CC1` here?
A: inactive

Q: For `COC(=O)Nc1nc2ccc(SC(C)C)cc2[nH]1`, which Potency is on record?
A: inactive

Q: Which Potency does the source give for `Cc1cc2[nH]c3c(c[n+](C)c4ccccc34)c2cc1C` here?
A: 3290 nM (active)

Q: Which Potency does the source give for `Cc1onc(NC(=O)c2ccc([N+](=O)[O-])o2)c1Br` here?
A: inactive

Q: Which Potency does the source give for `Cc1ccc([C@H]2C(C(=O)O)=CC[C@@H](c3cccc(Cl)c3)N2S(=O)(=O)c2ccc(C)cc2)cc1` here?
A: inactive

Q: Which Potency does the source give for `O=C(Cc1ccc(-n2c(=O)c3sccc3n(CC(=O)Nc3ccccc3)c2=O)cc1)NCc1ccco1` here?
A: inactive

Q: With `Cc1ccc(OCC(=O)Nc2ccc(C)c(F)c2)c([N+](=O)[O-])n1` as the molecule, how does the Potency read?
A: inactive

Q: For `COCCn1c(C)cc(C(=O)COc2cccnc2[N+](=O)[O-])c1C`, which Potency is on record?
A: inactive

Q: With `COc1ccccc1-n1cc2c([N+](=O)[O-])cc([N+](=O)[O-])cc2n1` as the molecule, how does the Potency read?
A: inactive

Q: Which Potency does the source give for `CN1C(=O)/C(=C/c2ccc(O)c([N+](=O)[O-])c2)N(C)C1=S` here?
A: inactive
